Among all 39,000 compounds or so, about 3,300 (8.5%) were called active. The full list was thinned out, with actives kept by preference.

For this assay, the system named is HepG2. Description: cytotoxicity call (relative viability < 0.9). The conditions noted are these: 10 µM.
As to `COCC(=O)N(C)C[C@H]1Oc2cc(C#CCC3CCCC3)ccc2S(=O)(=O)N([C@H](C)CO)C[C@H]1C`, the cytotoxicity call was “inactive”. Under `C[C@@H]1CN([C@H](C)CO)C(=O)c2cc(NC(=O)Nc3ccccc3)ccc2O[C@@H]1CN(C)Cc1ccc(Cl)c(Cl)c1` stands “inactive”. Regarding `C[C@H]1CN([C@@H](C)CO)C(=O)c2cc(NS(=O)(=O)c3ccccc3)ccc2O[C@@H]1CN(C)Cc1ccncc1`, the cytotoxicity call is “inactive”. Under `Cc1ccc(S(=O)(=O)Nc2ccc3c(c2)CC(=O)N([C@H](C)CO)C[C@H](C)[C@H](CN(C)S(=O)(=O)c2cccs2)O3)cc1` stands “inactive”. As to `C[C@H]1CCCCO[C@@H](CN(C)Cc2ccc3c(c2)OCO3)[C@@H](C)CN([C@@H](C)CO)C(=O)c2cc(NC(=O)Nc3cccc4ccccc34)ccc2O1`, the cytotoxicity call is “inactive”. Under `C[C@@H]1CCCCO[C@H](CN(C)C(=O)Nc2ccc(C(F)(F)F)cc2)[C@@H](C)CN([C@H](C)CO)C(=O)c2cc(NC(=O)CCCCCC(=O)Nc3ccccc3N)ccc2O1` stands “inactive”. With `CN1C(=O)c2cc(NC(=O)c3cscn3)ccc2OC[C@H]2O[C@H](CC(=O)N3CCOCC3)CC[C@@H]21`, the cytotoxicity call was “inactive”. Regarding `C[C@H]1CN([C@@H](C)CO)C(=O)c2ccccc2-c2ccccc2CO[C@H]1CN(C)C(=O)Nc1ccc(F)cc1`, the cytotoxicity call was “inactive”. As for `CCS(=O)(=O)N1CC[C@]2(CC1)CN([C@H](CO)c1c2c2ccc(cc2n1C)OC)C(=O)c1cccc(c1)F`, the entry is “inactive”; as for `C[C@@H]1CN([C@@H](C)CO)C(=O)c2cc(NC(=O)Cc3ccccc3)ccc2O[C@@H](C)CCCCO[C@H]1CN(C)S(=O)(=O)c1ccc(Cl)cc1`, “inactive”; as for `C[C@@H]1CN([C@@H](C)CO)C(=O)c2cc(C#CC3(O)CCCC3)cnc2O[C@@H]1CN(C)C(=O)Nc1ccc2c(c1)OCO2`, “inactive”. As for `O=C(NC1(c2ccccc2)CC1)c1c(CN2CCC(N3CCCCC3)CC2)c(-c2cccc(C(F)(F)F)c2)nc2cc(Br)ccc12`, the entry is “active”. Under `C[C@H]1CN([C@@H](C)CO)C(=O)Cc2cc(NC(=O)Nc3ccc(F)cc3)ccc2O[C@H]1CN(C)Cc1ccc(Cl)c(Cl)c1` stands “active”.

Consider `C[C@@H]1CCCCO[C@H](CN(C)S(=O)(=O)c2ccccc2)[C@H](C)CN([C@H](C)CO)C(=O)c2cc(NC(=O)Nc3ccccc3)ccc2O1`, for which the cytotoxicity call was “inactive”. For the compound `COc1ccc(CN(C)C[C@@H]2OCCCC[C@H](C)Oc3ccc(NC(=O)Nc4ccc(F)cc4)cc3C(=O)N([C@@H](C)CO)C[C@@H]2C)cc1`, the cytotoxicity call was “active”. As for `CC(C)N1CC[C@H](CN(C)Cc2ccc(Oc3ccccc3)cc2)Oc2c(NC(=O)c3ccncc3)cccc2C1=O`, the entry is “inactive”. As for `C[C@H]1CN([C@@H](C)CO)C(=O)c2c(c3ccccc3n2C)-c2ccccc2CO[C@H]1CN(C)Cc1ccc(Oc2ccccc2)cc1`, the entry is “inactive”; as for `C[C@H](CO)N1C[C@H](C)[C@@H](CN(C)Cc2cccc3c2OCCCO3)OCc2ccccc2-c2c(n(C)c3ccccc23)C1=O`, “inactive”.

Regarding `Nc1ccc(/C=C/C(=O)NCc2cc3cc(-c4ccc(C(=O)N5CCC(F)(F)CC5)cc4)cc(-c4ccc(F)cc4)c3o2)cn1`, the cytotoxicity call was “active”.

Consider `Cc1noc(C)c1S(=O)(=O)Nc1ccc2c(c1)C(=O)N([C@H](C)CO)C[C@H](C)[C@H](CN(C)C(=O)Nc1ccccc1)O2`, for which the cytotoxicity call is “inactive”.

As to `C[C@H]1CN([C@@H](C)CO)C(=O)c2cc(NC(=O)CCCCCC(=O)Nc3ccccc3N)ccc2O[C@H]1CN(C)CC1CCCCC1`, the cytotoxicity call is “active”.

Consider `C[C@@H]1CCCCO[C@@H](CN(C)C(=O)Nc2ccccc2)[C@H](C)CN([C@H](C)CO)C(=O)c2cc(NC(=O)NC3CCCCC3)ccc2O1`, for which the cytotoxicity call was “inactive”.

On to `C[C@H]1CCCCO[C@@H](CN(C)C(=O)Nc2ccc3c(c2)OCO3)[C@@H](C)CN([C@@H](C)CO)C(=O)c2cc(NC(=O)Nc3ccccc3)ccc2O1`, for which the cytotoxicity call is “inactive”.

On to `COCC#Cc1cnc2c(c1)C(=O)N([C@@H](C)CO)C[C@@H](C)[C@H](CN(C)S(=O)(=O)c1cccc(OC)c1)O2`, for which the cytotoxicity call is “inactive”. Under `C[C@H](CO)N1C[C@H](C)[C@H](CN(C)S(=O)(=O)c2ccc(Cl)cc2)Oc2ccc(NS(=O)(=O)c3cn(C)cn3)cc2C1=O` stands “inactive”; under `COc1ncccc1N`, “inactive”; under `CC=C1C2C=C(C)CC1(N)c1ccc(=O)[nH]c1C2` (stereo not given), “inactive”. Consider `C[C@@H]1CN([C@@H](C)CO)C(=O)c2cc(NC(=O)Nc3cccc4ccccc34)ccc2O[C@H]1CN(C)Cc1ccc(Oc2ccccc2)cc1`, for which the cytotoxicity call was “inactive”. As for `Cc1ccc(S(=O)(=O)N(C)C[C@H]2OCCCC[C@H](C)Oc3ccc(NC(=O)c4ccccc4)cc3C(=O)N([C@@H](C)CO)C[C@H]2C)cc1`, the entry is “inactive”. Under `O=C(C[C@H]1CC[C@H]2[C@@H](COC[C@@H](O)CN2C(=O)c2ccccc2)O1)N1CCOCC1` stands “inactive”; under `C[C@@H]1CCCCO[C@@H](CN(C)CC2CC2)[C@H](C)CN([C@@H](C)CO)C(=O)c2cc(NC(=O)Nc3cccc4ccccc34)ccc2O1`, “inactive”. As for `C[C@@H]1CN([C@H](C)CO)C(=O)c2cc(NC(=O)Nc3ccc(C(F)(F)F)cc3)ccc2O[C@H]1CN(C)S(=O)(=O)c1ccc(F)cc1`, the entry is “active”.

Consider `C[C@H](O)C#Cc1ccc2c(c1)O[C@@H](CN(C)C(=O)c1ccccc1)[C@@H](C)CN([C@H](C)CO)S2(=O)=O`, for which the cytotoxicity call was “inactive”. As to `C=CCOC(=O)[C@H]1[C@@H]2C(=O)O[C@@H](c3ccccc3)[C@@H](c3ccccc3)N2[C@@H](c2ccc(OCCOC(=O)[C@H]3C[C@H]4C(=O)N[C@@H](CCCCNC(C)=O)C(=O)N4[C@H]3c3cccc(OCCO)c3)cc2)[C@]12C(=O)Nc1ccc(I)cc12`, the cytotoxicity call was “inactive”. `COc1cccc(C(=O)Nc2ccc3c(c2)C(=O)N(C)[C@H]2CC[C@H](CC(=O)NCC(F)(F)F)O[C@@H]2CO3)c1`: the cytotoxicity call is “inactive”. Under `C[C@@H]1CCCCO[C@H](CN(C)C(=O)Nc2ccc(F)cc2)[C@H](C)CN([C@@H](C)CO)C(=O)c2cc(NC(=O)c3ccccc3)ccc2O1` stands “inactive”; under `C[C@@H]1CCCCO[C@H](CN(C)C(=O)Nc2cccc3ccccc23)[C@@H](C)CN([C@H](C)CO)C(=O)c2cc(NC(=O)c3ccccc3)ccc2O1`, “inactive”; under `COc1ccc(S(=O)(=O)Nc2ccc3c(c2)C(=O)N([C@@H](C)CO)C[C@@H](C)[C@H](CN(C)S(=O)(=O)c2cn(C)cn2)OCCCC[C@@H](C)O3)cc1`, “inactive”. As for `CCn1cc(-c2ccnc3[nH]c(-c4cccc(CN(C)C)c4)cc23)c(-c2ccc(NC(=O)N(C)C)cc2)n1`, the entry is “active”. As for `C[C@H](CO)N1C[C@H](C)[C@@H](CN(C)Cc2ccc(C(F)(F)F)cc2)Oc2ccc(NC(=O)Cc3cn(C)c4ccccc34)cc2C1=O`, the entry is “inactive”. Consider `Cc1ccccc1C(OCCN(C)C)c1ccccc1.O=C(O)CC(O)(CC(=O)O)C(=O)O` (stereo not given), for which the cytotoxicity call was “inactive”. As to `O=C(C[C@H]1CC[C@H]2[C@@H](COC[C@H](O)CN2S(=O)(=O)c2cccc(Cl)c2)O1)N1CCOCC1`, the cytotoxicity call was “inactive”. Under `CC1C=CC=CC=CC=CC=CC=CC=CC(OC2OC(C)C(O)C(N)C2O)CC2OC(O)(CC(O)CC(O)C(O)CCC(O)CC(O)CC(=O)OC(C)C(C)C1O)CC(O)C2C(=O)O` (stereo not given) stands “inactive”; under `O=C(C[C@H]1CC[C@@H]2[C@H](COC[C@H](O)CN2C(=O)Nc2ccc(F)cc2)O1)NCCCN1CCOCC1`, “inactive”. For the compound `C[C@@H](NC(=O)c1ccccc1)C(=O)NN`, the cytotoxicity call is “inactive”. For `O=C(Nc1ccc(C(F)(F)F)cc1)Nc1ccc2c(c1)[C@@H]1C[C@H](CC(=O)N3CCc4ccccc4C3)O[C@H](CO)[C@@H]1O2`, the cytotoxicity call is “inactive”. Under `COc1ccc(S(=O)(=O)Nc2ccc3c(c2)C(=O)N([C@@H](C)CO)C[C@H](C)[C@H](CN(C)Cc2ccc(Oc4ccccc4)cc2)O3)cc1` stands “inactive”. As for `C[C@H]1CN([C@@H](C)CO)C(=O)c2cccc(NC(=O)Nc3ccccc3)c2O[C@@H]1CN(C)Cc1ccc(-c2ccccc2)cc1`, the entry is “inactive”. Under `c1cnc2ccc3ncccc3c2c1` stands “inactive”; under `C[C@@H]1CN([C@@H](C)CO)C(=O)c2cc(NC(=O)c3ccccc3)ccc2O[C@@H](C)CCCCO[C@H]1CN(C)Cc1ccc(C(F)(F)F)cc1`, “active”; under `COc1ccc(-c2nc(-c3ccc(C)cc3C)cs2)cc1`, “inactive”.

With `COc1cccc(S(=O)(=O)Nc2ccc3c(c2)C(=O)N(C)C[C@@H](OC)[C@@H](C)CN(C(=O)Cc2cccnc2)[C@@H](C)CO3)c1`, the cytotoxicity call is “inactive”. As for `NC(=O)N1C(=O)[C@H]2[C@H](C1=O)[C@H]1C=C(c3ccc(CO)cc3)[C@@H]2[C@@H](C2CC2)N1Cc1cc2c(cc1Br)OCO2`, the entry is “inactive”. Under `Cc1noc(C)c1S(=O)(=O)N(C)C[C@H]1OCCCC[C@@H](C)Oc2ccc(N(C)C)cc2C(=O)N([C@H](C)CO)C[C@@H]1C` stands “inactive”; under `C[C@@H]1CN([C@@H](C)CO)C(=O)c2cc(NC(=O)Nc3ccccc3)ccc2O[C@H]1CN(C)Cc1ccc(Cl)c(Cl)c1`, “active”. Under `C[C@@H]1CN([C@@H](C)CO)S(=O)(=O)c2ccc(C#Cc3ccncc3)cc2O[C@@H]1CN(C)S(=O)(=O)c1ccccc1` stands “active”. In the case of `C[C@@H]1CN([C@H](C)CO)C(=O)c2cccc(NS(=O)(=O)c3cn(C)cn3)c2O[C@H]1CN(C)Cc1ccc(C(=O)O)cc1`, the cytotoxicity call was “inactive”. Under `C[C@H](CO)N1C[C@H](C)[C@@H](CN(C)S(=O)(=O)c2ccccc2F)Oc2ncc(C#Cc3ccccc3)cc2C1=O` stands “inactive”; under `C[C@H](CCC(=O)NCCS(=O)(=O)O)[C@H]1CC[C@H]2[C@@H]3[C@H](O)C[C@@H]4C[C@H](O)CC[C@]4(C)[C@H]3C[C@H](O)[C@]12C`, “inactive”; under `C[C@@H]1CCCCO[C@@H](CN(C)CC2CCCCC2)[C@H](C)CN([C@@H](C)CO)C(=O)c2cc(NS(=O)(=O)c3ccc(Cl)cc3)ccc2O1`, “inactive”. As for `C[C@@H]1CCCCO[C@H](CN(C)CC2CCCCC2)[C@@H](C)CN([C@H](C)CO)C(=O)c2cc(NC(=O)Nc3ccc(C(F)(F)F)cc3)ccc2O1`, the entry is “active”; as for `C[C@@H]1CN([C@@H](C)CO)C(=O)c2cccc(NC(=O)Nc3cccc4ccccc34)c2O[C@H]1CN(C)S(=O)(=O)c1ccccc1F`, “inactive”. Under `CCN1[C@@H]2O[C@@H]3O[C@H]4[C@H](O[C@H]3O[C@@H]2N(CC)S1(=O)=O)N(CC)S(=O)(=O)N4CC` stands “inactive”.

In the case of `COc1ccc(C(=O)Nc2ccc3c(c2)C(=O)N(C)[C@@H]2CC[C@H](CC(=O)NCC4CC4)O[C@@H]2CO3)cc1`, the cytotoxicity call is “active”.

With `C[C@H]1CN([C@@H](C)CO)C(=O)c2cccc(NC(=O)Nc3ccc(F)cc3)c2O[C@@H]1CN(C)C(=O)Nc1ccc(C(F)(F)F)cc1`, the cytotoxicity call was “inactive”.

These data come from the antibiotic and cytotoxicity screens of Wong et al. (2023).
